# About 83,000 compounds went through this panel and 20% of them were active in at least one assay; those are over-represented in the sample as a whole.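 Results are percent growth after 48 hours of single-concentration exposure. 100 means growth as in untreated cells, lower positive values show inhibition; negative values down to -100 show cell death.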 Unmarked numbers belong to inactive results. Active and inactive are the calls of the source. Rule for the calls: active = growth percent below 10; inactive = the rest.
# Columns and labels:
# Test in all cases: NCI-60 one-dose screen, 48 h (100 = growth as untreated, 0 = no growth, -100 = all killed)
# Conditions in all cases: 10 µM
# SR leukemia = system: SR leukemia
# RPMI-8226 leukemia = system: RPMI-8226 leukemia
# OVCAR-8 ovarian = system: OVCAR-8 ovarian
# OVCAR-5 ovarian = system: OVCAR-5 ovarian
# OVCAR-4 ovarian = system: OVCAR-4 ovarian
# SK-OV-3 ovarian = system: SK-OV-3 ovarian
# IGROV1 ovarian = system: IGROV1 ovarian
# OVCAR-3 ovarian = system: OVCAR-3 ovarian
# HS 578T breast = system: HS 578T breast
# NCI/ADR-RES ovarian = system: NCI/ADR-RES ovarian
# T-47D breast = system: T-47D breast
# BT-549 breast = system: BT-549 breast
# MDA-MB-435 melanoma = system: MDA-MB-435 melanoma
# SW-620 colon = system: SW-620 colon
# MCF7 breast = system: MCF7 breast
# HCT-116 colon = system: HCT-116 colon
# HCC-2998 colon = system: HCC-2998 colon
# KM12 colon = system: KM12 colon
# MDA-MB-468 breast = system: MDA-MB-468 breast
Structure (SMILES),growth (SR leukemia),growth (RPMI-8226 leukemia),growth (OVCAR-8 ovarian),growth (OVCAR-5 ovarian),growth (OVCAR-4 ovarian),growth (SK-OV-3 ovarian),growth (IGROV1 ovarian),growth (OVCAR-3 ovarian),growth (HS 578T breast),growth (NCI/ADR-RES ovarian),growth (T-47D breast),growth (BT-549 breast),growth (MDA-MB-435 melanoma),growth (SW-620 colon),growth (MCF7 breast),growth (HCT-116 colon),growth (HCC-2998 colon),growth (KM12 colon),growth (MDA-MB-468 breast)
COc1cc(/C=C/C(=O)c2ccc(C(F)(F)F)cc2)ccc1Oc1nc(Nc2ccc(F)cc2)nc(N(C)C)n1,30.4%,13.5%,85%,92.7%,69.8%,103%,91.4%,79.6%,91.6%,66.7%,44.6%,90.9%,80.1%,50.2%,30.8%,7.06% (active),97.9%,87.8%,–
COc1ccc(C(=O)NC(=S)N2CCN(c3ncnc4c3cnn4-c3ccccc3)CC2)cc1,12.3%,72.6%,51.3%,79.3%,54.1%,7.3% (active),66.4%,83.1%,51%,61.7%,70.3%,88.2%,84.8%,80.5%,54.3%,66.6%,87%,84.4%,61.2%
CCOC(=O)C(Cc1ccccc1)N1C(=O)/C(=C/N2N=C(c3ccc(OC)cc3)CC2c2ccc3ccccc3c2)SC1=S (stereo not given),6.53% (active),4.07% (active),17.1%,39.3%,35.1%,9.93% (active),13%,15.1%,1.03% (active),54.1%,14.6%,-6.78% (active),16.3%,13.4%,0.163% (active),7.1% (active),-92% (active),9.78% (active),-34.1% (active)
O=c1c2ccccc2nc(COc2ccccc2)n1/N=C/c1ccc(N2CCOCC2)cc1,95.1%,88.8%,33.1%,93.3%,40.4%,64.5%,56.9%,85.2%,41.2%,58.1%,92.9%,76.8%,99.3%,97.6%,77.6%,52.5%,99.2%,90.7%,–
COc1ccc(C(=O)/C=C/c2cc(C(F)(F)F)cc(C(F)(F)F)c2)cc1S(N)(=O)=O,5.52% (active),3.03% (active),-29.8% (active),-93.6% (active),-80% (active),20%,-69% (active),-88.6% (active),-12.8% (active),-34% (active),-59.8% (active),-65.8% (active),-69.2% (active),-58% (active),-72.5% (active),-59.1% (active),-98.3% (active),-75.4% (active),-95.2% (active)
COc1cc2c(cc1OC)CN(CCCCOc1cc(O)c3c(=O)cc(-c4ccccc4)oc3c1)CC2,-13.8% (active),24.1%,85.1%,114%,30%,74.5%,95.8%,94.9%,74.2%,57.4%,1.69% (active),63.6%,67.5%,62.8%,29.3%,0.234% (active),-7.68% (active),80.1%,-7.3% (active)
O=C(CSc1nnc(-c2c[nH]c3ccccc23)n1-c1ccccc1)Nc1ccc(C(=O)/C=C/c2cccc([N+](=O)[O-])c2)cc1,75.2%,13.9%,97.2%,103%,84.2%,106%,82.9%,103%,74%,96.3%,57.5%,93.5%,98.9%,101%,-6.63% (active),-54% (active),62.7%,88.7%,75.4%
CCCn1c(=O)c2[nH]c(-c3ccc(OCc4nc5ccc(C(F)(F)F)cc5[nH]4)cc3)nc2n(CCC)c1=O,24.6%,28.1%,-7.74% (active),82.3%,60%,90.7%,62.7%,52.5%,33.4%,55.8%,33.2%,41.7%,63%,70%,28.3%,25.2%,76.7%,55.5%,30.8%

# — PubChem BioAssay (NCI)
